The structures appear in SMILES notation. Results with a measured potency or affinity are listed apart. The source made the active and inactive calls.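 The calls were made as follows: active = signal falls, with fitted half-maximal concentration at most twice the top valid dose tested; inconclusive = flat curve with partial signal loss, or poor curve fit; inactive = the rest, including signal rising instead.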

This experiment deals with DNA repair and recombination protein RAD54-like (Homo sapiens) (UniProt Q92698). Kind of experiment: RAD54 Holliday junction migration blockers – biochemical, fluorescence, cherry-picked samples, dose series, confirmation (AID 651657). Particulars: RAD54 branch migration, FAM/BHQ fluorescence, 60 min; series mostly up to 50 µM.
Chain of DNA repair and recombination protein RAD54-like (Homo sapiens) (Q92698 whole entry, looked up): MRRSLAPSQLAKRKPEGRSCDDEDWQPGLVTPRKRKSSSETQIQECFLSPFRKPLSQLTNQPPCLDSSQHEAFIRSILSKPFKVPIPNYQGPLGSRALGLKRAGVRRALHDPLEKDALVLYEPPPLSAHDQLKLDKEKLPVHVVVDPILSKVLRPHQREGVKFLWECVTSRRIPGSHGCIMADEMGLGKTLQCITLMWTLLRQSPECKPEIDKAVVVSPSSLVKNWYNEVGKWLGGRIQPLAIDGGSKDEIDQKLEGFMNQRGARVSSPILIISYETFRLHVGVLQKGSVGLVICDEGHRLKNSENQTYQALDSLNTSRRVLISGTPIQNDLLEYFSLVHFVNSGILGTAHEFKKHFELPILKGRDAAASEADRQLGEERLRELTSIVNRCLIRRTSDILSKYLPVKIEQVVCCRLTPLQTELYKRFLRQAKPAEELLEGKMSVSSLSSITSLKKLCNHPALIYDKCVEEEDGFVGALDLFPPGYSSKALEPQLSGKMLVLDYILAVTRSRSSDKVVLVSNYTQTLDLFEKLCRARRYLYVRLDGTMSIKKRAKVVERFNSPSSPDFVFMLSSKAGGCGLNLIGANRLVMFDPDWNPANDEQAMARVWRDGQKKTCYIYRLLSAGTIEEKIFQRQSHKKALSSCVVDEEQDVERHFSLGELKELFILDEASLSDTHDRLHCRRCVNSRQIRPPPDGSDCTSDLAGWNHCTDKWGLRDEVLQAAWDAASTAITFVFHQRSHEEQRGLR
With `Nc1ccc(CCN2CCCC2)cc1`, the result was inactive.

On to `Nc1ccnn1C1CCNCC1`, for which the result was inactive.

As for `CCN1CCN(c2ccc(N)c(C)c2)CC1`, the outcome was inactive.
